The record followed here is PubChem BioAssay (Tox21).

The nature of assay [1]: qHTS assay to identify small molecule antagonists of the vitamin D receptor (VDR) signaling pathway - cell viability counter screen (AID 743225). Also: nearly all actives have a fitted effect of over 50% in size. Also: potency is read from the fitted curve at half-maximal effect. In outline:
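Compounds were pinned onto VDR-bla HEK 293T cells together with 1-alpha,25-dihydroxyvitamin D3 at 3 nM final. After 16 h at 37C and 5% CO2 plus the reporter readout, cell viability was measured by CellTiter-Glo luminescence (30 min, room temperature).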
(In general: qHTS replaces the single test concentration by a dilution series.)

Assay [2] can be described thus: qHTS assay to identify small molecule agonists of the NFkB signaling pathway (AID 1159509; active = well fitted curve in the direction sought with a large enough effect in the signal ratio in the repeat runs, not every such curve was filed as active; the % refers to the signal ratio; also: potency is read from the fitted curve at half-maximal effect). In outline:
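Readout: FRET fluorescence, 405 nm excitation, 460/530 nm emission; beta-lactamase expression disrupts FRET. Cells: ME-180 stably carrying NF-kB-driven bla reporter. Compound exposure 5 hr, 37 C, 5% CO2.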

A short description of assay [3]: qHTS assay to identify small molecule agonists of the NFkB signaling pathway - cell viability counter screen (AID 1159515; calls by dose curve; also: nearly all actives have a fitted effect of over 55% in size). The essentials: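 Cells are seeded (2,000 NFkB-bla ME-180 per well), rested overnight, and dosed with DMSO-dissolved compounds for 5 hr at 37 C. Viability is then read by CellTiter-Glo luminescence after 30 min at room temperature.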
Assay [4] can be described thus: qHTS assay to identify small molecule agonists of the endoplasmic reticulum stress response signaling pathway - cell viability counter screen (AID 1159517; calls by dose curve; also: nearly all actives have a fitted effect of over 50% in size; also: potency is read from the fitted curve at half-maximal effect). In outline: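 Steps: seed 1,500 ESRE-bla HeLa cells per well; incubate overnight at 37 C, 5% CO2; add compounds in DMSO for 5 hr; run FRET substrate 2 hr RT; add CellTiter-Glo, wait 30 min, read luminescence.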

Assay [5] is described as follows: qHTS assay to identify small molecule antagonists of the retinoid-related orphan receptor gamma (ROR-gamma) signaling pathway - cell viability counter screen (AID 1159520). Also: nearly all actives have a fitted effect of over 50% in size. Also: potency is read from the fitted curve at half-maximal effect. In outline:
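Tet-on ROR gamma CHO cells were given compounds for 2 hr, then doxycycline hyclate at 1 uM final, and incubated 16 hr at 37 C. Viability was measured as ATP content by CellTiter-Glo luminescence.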

For assay [6], the target named is Nuclear receptor ROR-gamma (Homo sapiens) (UniProt P51449). The assay can be described thus: qHTS assay to identify small molecule antagonists of the retinoid-related orphan receptor gamma (ROR-gamma) signaling pathway (AID 1159521; also: nearly all actives have a fitted effect of over 50% in size; also: potency is read from the fitted curve at half-maximal effect). The essentials: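 Test compounds were applied to Tet-on RORγ CHO cells 2 h ahead of doxycycline hyclate (1 uM final). Luciferase reporter activity was quantified by luminescence after 16 h at 37 C and 5% CO2.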

Assay [7] can be described thus: qHTS assay to identify small molecule agonists of the AP-1 signaling pathway - cell viability counter screen (AID 1159525; calls by dose curve; also: nearly all actives have a fitted effect of over 55% in size). In outline: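 Same-well cytotoxicity counter screen of the Tox21 10K library in ME-180 cells. The readout is ATP-dependent luminescence after 5 h compound treatment. Data are normalised to DMSO and tetra n-octyl ammonium bromide controls.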
Assay [8] in a line: qHTS assay to identify small molecule antagonists of the retinoid acid receptor (RAR) signaling pathway - cell viability counter screen (AID 1159551). Also: nearly all actives have a fitted effect of over 35% in size. The essentials:
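Cells (C3RL4) are plated, incubated overnight, dosed with compound in DMSO, then given retinol at 1 uM final. After 6 h at 37 C, CellTiter-Glo is added and luminescence read following 30 min at room temperature.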

Assay [9] is described as follows: qHTS assay to identify small molecule antagonists of the retinoic acid receptor (RAR) signaling pathway (AID 1159552; also: nearly all actives have a fitted effect of over 50% in size; also: potency is read from the fitted curve at half-maximal effect). In outline: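 Test chemicals and DMSO controls were pin-transferred onto C3RL4 cells a day after seeding; retinol (1 uM final) followed at once. Luminescent reporter output was quantified after 6 hr of co-incubation and 30 min with detection reagent.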

Assay [10] can be described thus: qHTS assay to identify small molecule agonists of the AP-1 signaling pathway (AID 1159526; calls by dose curve).
In assay [11] the target is Retinoic acid receptor RXR-alpha (Homo sapiens) (UniProt P19793). The assay is described as follows: qHTS assay to identify small molecule agonists of the RXR signaling pathway (AID 1159527; calls by dose curve; also: nearly all actives have a fitted effect of over 35% in size). The essentials:
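Using 9-cis retinoic acid as the reference agonist, chemicals were tested in HEK 293T cells […] for 16 hr; substrate loading lasted 2 hr at room temperature.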

Assay [12] can be described thus: qHTS assay to identify small molecule agonists of the retinoic acid receptor (RAR) signaling pathway (AID 1159553). Particulars: C3RL4 RARE luciferase reporter, agonist, 6 h; activation: at 73.3 µM (top of the series). The essentials: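 Seed C3RL4 reporter cells at 1,000 per well and incubate overnight at 37 C. Add compounds in DMSO, incubate 6 hr. Add luciferase reagent, wait 30 min at room temperature, read luminescence.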

Assay [13] in a line: qHTS assay to identify small molecule antagonists of the estrogen related receptor (ERR) signaling pathway - cell viability counter screen (AID 1224818). In outline:
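ERR cells, 2,000/well; 6 h settle at 37 C/5% CO2; compound pin transfer (DMSO); 17.5 h at 37 C; CellTiter-Fluor, 30 min, fluorescence read.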

The nature of assay [14]: qHTS assay to identify small molecule agonists of the estrogen related receptor (ERR) signaling pathway (AID 1224820). In outline:
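Luminescence readout (One-Glo, 30 min RT) from NTP-supplied ERR cell line exposed to compounds for 18 h at 37 C. Cells seeded 2,000 per well and pre-incubated 6 h before pin-tool compound transfer.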

Assay [15] deals with estrogen-related receptor alpha (ERRalpha) with PGC-1alpha coactivator, human. The assay can be described thus: qHTS assay to identify small molecule antagonists of the estrogen related receptor signaling pathway with the pleiotropic PPARgamma coactivator (PGC) (AID 1224821; calls by dose curve). In outline:
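PGC/ERR reporter cells; 6 h pre-incubation 37 C/5% CO2; pin-tool compound in DMSO, 18 h 37 C; One-Glo added, 30 min RT; luminescence read. qHTS antagonist mode.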

A short description of assay [16]: qHTS assay to identify small molecule agonists of the vitamin D receptor (VDR) signaling pathway - cell viability counter screen (AID 743224). Also: nearly all actives have a fitted effect of over 50% in size. Also: potency is read from the fitted curve at half-maximal effect. The essentials:
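Cells: VDR-bla, 2,000/well, settled 4 h. Treatment: compounds in DMSO, 16 h, 37C/5% CO2. Readout: CellTiter-Glo luminescence after 30 min RT.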

A short description of assay [17]: qHTS assay to identify small molecule agonists of the RXR signaling pathway - cell viability counter screen (AID 1159529). Also: nearly all actives have a fitted effect of over 50% in size. Also: potency is read from the fitted curve at half-maximal effect. In outline:
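Compounds dissolved in DMSO were pinned onto HEK 293T cells carrying a beta-lactamase reporter under RXR-alpha control and incubated 16 hr. Cytotoxicity was then quantified by CellTiter-Glo luminescence.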

A short description of assay [18]: qHTS assay to identify small molecule antagonists of the estrogen related receptor signaling pathway with the pleiotropic PPARgamma coactivator (PGC) cell viability counter screen (AID 1224822;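 also: viability read after 17.5 h compound exposure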). In outline: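 Multiplexed viability counter screen run in PGC/ERR cells treated with compounds for 17.5 h at 37 C; live-cell protease signal measured by CellTiter-Fluor fluorescence.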

Each structure is given as a SMILES string. Results filed as inconclusive are left out. Activity calls are given as the source filed them. Unless noted, calls follow the shape of the dose curve; as a rule, active = well fitted curve in the direction sought with a large enough effect in the repeat runs; inconclusive = weak or mixed curves; inactive = no such curve, though single readings can be large; an effect the other way counts as inactive or inconclusive.

Retinoic acid receptor RXR-alpha (Homo sapiens), sequence (P19793 whole entry, looked up): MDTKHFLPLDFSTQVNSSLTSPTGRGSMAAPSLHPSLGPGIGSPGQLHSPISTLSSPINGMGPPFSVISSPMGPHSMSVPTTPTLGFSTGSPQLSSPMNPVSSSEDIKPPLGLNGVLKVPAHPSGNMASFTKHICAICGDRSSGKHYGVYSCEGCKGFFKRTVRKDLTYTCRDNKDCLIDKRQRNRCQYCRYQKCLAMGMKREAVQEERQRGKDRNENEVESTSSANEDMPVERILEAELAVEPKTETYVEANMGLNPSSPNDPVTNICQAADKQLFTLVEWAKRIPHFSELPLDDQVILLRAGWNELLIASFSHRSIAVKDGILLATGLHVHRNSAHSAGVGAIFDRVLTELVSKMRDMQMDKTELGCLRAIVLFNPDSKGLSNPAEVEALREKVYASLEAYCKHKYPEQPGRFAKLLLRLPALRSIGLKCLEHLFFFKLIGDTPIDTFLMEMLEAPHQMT

With `C[C@@]12CCC[C@H]1[C@@H]1CC[C@H]3C[C@@H](O)CC[C@]3(C)[C@H]1CC2`, the Potency result in [1], in assay [2], in assay [3], in assay [4], in assay [5] and in assay [7] was “inactive” in each case. Moreover, the Potency result in [8] and in [9] was “inactive” each time. In addition, the Potency in [6] is 13.3 µM (active).
As for `CCOC(=O)C1=C(C)NC(C)=C(C(=O)OC)C1c1cccc(Cl)c1Cl` (stereo unspecified), the Potency result in assay [2], in assay [3], in [4], in assay [6], in assay [7] and in assay [10] was “inactive” each time. For the same molecule, the Potency result in [11], in assay [8] and in [12] was “inactive” throughout. For the same molecule, the molecule was called inactive in assay [13], in [14] and in assay [15].
On to `C[C@H]1c2cccc(O)c2C(O)=C2C(=O)[C@]3(O)C(O)=C(C(N)=O)C(=O)[C@@H](N(C)C)[C@@H]3[C@@H](O)[C@@H]21`, for which the Potency entry in assay [16], in [1], in assay [2], in [3], in [4] and in [7] was “inactive” each time. For the same molecule, the Potency entry in assay [17] and in assay [8] was “inactive” in each case. Also, the Potency in assay [6] was 29.8 µM (active). Further, the molecule was classed as inactive in assay [13], in [14] and in [18].
Consider `O=Cc1c2ccccc2c(Cl)c2ccccc12`, for which the Potency result in assay [16], in assay [1], in assay [2], in assay [3], in [4] and in assay [5] was “inactive” each time. The Potency entry in [7], in assay [8], in assay [9] and in assay [12] was “inactive” each time.
Regarding `CC1(C)O[C@@H]2C[C@H]3[C@@H]4C[C@H](F)C5=CC(=O)C=C[C@]5(C)[C@H]4[C@@H](O)C[C@]3(C)[C@]2(C(=O)CO)O1`, the Potency result in assay [16], in assay [1], in assay [2], in assay [3], in assay [4] and in assay [5] was “inactive” in each case. Further, the Potency entry in assay [7], in assay [11], in assay [17] and in assay [8] was “inactive” throughout.
For `COC(=O)C1=C(C)NC(C)=C(C(=O)O[C@@H]2CCCN(Cc3ccccc3)C2)[C@@H]1c1cccc([N+](=O)[O-])c1`, the Potency entry in assay [16], in assay [1], in assay [2], in assay [3], in assay [4] and in [5] was “inactive” throughout. Also, the Potency entry in assay [7], in assay [10], in assay [17] and in assay [8] was “inactive” throughout.
For the molecule `COC(=O)c1nc(Cl)c(Cl)nc1N`, the Potency is 11.9 µM (active) in [16]; 23.9 µM (active) in assay [1]; 15.1 µM (active) in [2]; 21.3 µM (active) in assay [4]; 13.3 µM (active) in [5]; 3.76 µM (active) in [6]. For the same molecule, the values for the Potency in assay [17] and in assay [9] were 13.4 µM (active) and 11.9 µM (active), respectively. The Potency entry in assay [3] and in assay [7] was “inactive” in each case.
For the molecule `CC1(C)[C@H](C(=O)O)N2C(=O)C[C@H]2S1(=O)=O`, the Potency entry in [16], in [2], in assay [3], in [4], in [5] and in assay [6] was “inactive” each time. The Potency result in assay [7], in [17], in assay [8], in assay [9] and in assay [12] was “inactive” in each case.
`CC1(C)[C@@H](OC(=O)CCC(=O)O)CC[C@]2(C)[C@H]3C(=O)C=C4[C@@H]5C[C@@](C)(C(=O)O)CC[C@]5(C)CC[C@@]4(C)[C@]3(C)CC[C@@H]12`: the Potency result in [16], in assay [1], in assay [2], in assay [3], in assay [4] and in assay [5] was “inactive” each time. Moreover, the Potency entry in assay [6], in [7], in [17], in [8], in assay [9] and in [12] was “inactive” each time.
